Experimental data from PubChem BioAssay AID504408 (Broad Institute, 2011).
The campaign covered roughly 300,000 compounds. About 5,200 (1.7%) were called active.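 How the source made its calls: active means mean replicate activation of at least 50% with a set share of replicates each reaching 50%; inconclusive means only one of those two conditions met; inactive means mean below 50% and too few replicates reaching it.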 This excerpt belongs to a sample that is enriched for actives.

Experiment: HSF-1 response element luciferase induction – NIH3T3-HGL cells, MG132 stress, luminescence, single point, primary screen (AID 504408);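 further: 0% = median of the neutral control wells and 100% = twice that signal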
Conditions: NIH3T3-HGL HSF-1 luciferase reporter, MG132, 8 h; at 9 µM; stronger effect = higher value; 100% = twice DMSO control signal

activation, active:
CCC(c1nnnn1Cc1ccco1)N(Cc1cc2cc(OC)ccc2[nH]c1=O)C1CCCCC1 (centres undefined) 136%
CCSc1nnc(-c2cc3c(s2)-c2ccccc2CC3)o1 51.8%
Oc1ccccc1CNc1ncc(Br)cc1Br 114%
COCCn1c(SCC(=O)Nc2ccccc2F)nc2c(c1=O)SCC2 54.8%
CC(C)OC(=O)c1ccc(COc2ccc3ccc(=O)oc3c2)o1 65.7%
CCCCOC(=O)c1[nH]c(C)c(C(=O)OC)c1C 52.3%
Oc1ccc(-c2cccc(-c3ccc(O)cc3)c2)cc1 62%
Cc1ccc(S(=O)(=O)N(C)C)cc1NC(=O)COC(=O)c1c(C)noc1C 63.2%
O=C(NCCCn1ccnc1)c1cc(-c2ccccc2)on1 52.5%
Cc1cc(C(=O)N/N=C/c2ccccc2[N+](=O)[O-])c(C)o1 58.5%
O=C(CSc1nnc(-c2c[nH]c3ccccc23)o1)c1ccccc1 54.2%
O=C(Cc1nc2ccccc2[nH]c1=O)c1ccc(Cl)cc1 74.3%
COc1ccc2c(c1OC)C(=O)OC2Nc1nc(-c2ccccc2)cs1 (centres undefined) 139%
COc1ccc(/C=C(\C#N)c2c[nH]c3ccccc23)cc1 69.3%
Cc1cccc(NC(=O)c2ccc([N+](=O)[O-])o2)c1 56.4%
O=C(Nc1ccccc1)Nc1nc2ccccc2s1 61.1%
Nn1cnnc1N/N=C/c1cc([N+](=O)[O-])c(Cl)cc1Cl 56.4%
CC1(C)CCSC(/C=C/c2ccccc2)=N1 172%

activation, inactive:
Cc1nn(C)cc1C(=O)c1ccccc1 5.22%
O=C(NC(=S)N1CCCCC1c1cccnc1)c1ccccc1 (centres undefined) 4.49%
O=C1/C(=C\c2ccc(O)cc2)CCC1CNc1ccc(Cl)cc1 (centres undefined) -5.88%
O=C(CSC1=NS(=O)(=O)c2cc(F)ccc2N1)Nc1ccccc1F 30%
Cc1ccc(/C=C/C(=O)Nc2cc(S(=O)(=O)N3CCCCCC3)ccc2OCC(F)(F)F)o1 2.76%
O=C1CCCCC1Sc1ccc(Cl)cc1[N+](=O)[O-] (centres undefined) 8.24%
COc1ccc(O[C@H]2C=C[C@@H](c3ccccc3)O[C@@H]2CO/N=C/C[C@@H]2C=C[C@H](OC(C)=O)[C@@H](COC(C)=O)O2)cc1 -4.12%
CC(=O)c1nn(-c2ccc(C)cc2)cc1C(=O)c1cccc(Br)c1 -31.9%
C=CCn1c(SCc2ccc(C(=O)NCCO)cc2)nc2ccccc2c1=O -5.63%
COC(=O)c1cc(NC(=O)Cc2ccccc2[N+](=O)[O-])ccc1Cl -11.7%
CC(=O)Nc1ccc(C(=O)Nc2cccc(S(=O)(=O)NC3=NCCC3)c2)cc1 -9.72%
Cc1cc(NC(=O)C(C)SCC(=O)Nc2ccccc2N2CCCCC2)no1 (centres undefined) 10.3%
O=C(O)CN1CCN(C(c2ccccc2)c2ccccc2)CC1 -26.6%
O=C(Nc1ccc(Cl)cn1)c1ccc2c(c1)OCCO2 9.46%
Cc1noc(C)c1COc1ccccc1C(=O)N(C)CC(=O)Nc1cccc(F)c1 -1.32%
Cc1ccc(O)c(CNc2nc3ccccc3n2C)c1 6.25%
Cc1cc([N+](=O)[O-])ccc1NC(=O)C1CCCO1 (centres undefined) 0.502%
COc1ccc(Cc2nnc(SCC(=O)Nc3ccc(C)c(Cl)c3)[nH]c2=O)cc1 -4.89%
CN(CC(=O)NCc1cccnc1)S(=O)(=O)c1cc(Cl)ccc1Cl 1.99%
CC1(C)C/C(=N/Nc2ccc([N+](=O)[O-])cc2[N+](=O)[O-])C(C)(C)O1 -1.15%
CCCn1c(C)cc(/C=C(\C#N)C(=O)OCC(=O)N(C)c2c(N)n(Cc3ccccc3)c(=O)[nH]c2=O)c1C -4.32%
Cc1ccc(S(=O)(=O)N(C)c2ccc(OCC(=O)OCC(=O)N(CC#N)c3ccccc3)cc2)cc1 7.96%
CCOc1ccc(C(=O)CCC(=O)NC2=NCCS2)cc1 12.7%
CCn1c(COc2ccccc2)nnc1SCC(=O)NCc1ccco1 -12.7%
Cc1ccc(NC(=S)NC(=O)/C=C/c2ccc(Cl)cc2)cc1 8.91%
COc1ccc(C(=O)Nc2cccc(NC(=O)c3ccc(OC)cc3OC)n2)c(OC)c1 -34.1%
CCOC(=O)N1CCN(C(=O)c2ccc3c(c2)N(Cc2ccc(C)cc2)CCS3)CC1 9.82%
O=C(NCc1ccncc1)c1ccc(NS(=O)(=O)c2cccc([N+](=O)[O-])c2)cc1 5.25%
CCc1cccc(C)c1NC(=O)COC(=O)CC1CCCC1 4.54%
COc1ccc(C(CNC(=O)c2cccc(NS(=O)(=O)c3ccc(C)c(F)c3)c2)N2CCCC2)cc1 (centres undefined) -2.57%
COc1cccc(COC(=O)C2CCN(S(=O)(=O)c3ccc(Cl)cc3)CC2)c1OC -0.23%
Cc1ccc(S(=O)(=O)CCC(=O)Nc2nnc(CC(C)C)s2)cc1 16.5%
CCCNC(=O)c1ccc(Cl)c(Cl)c1 8.76%
COc1ccc(C(=O)Nc2c(Cl)cc(Cl)cc2C(=O)N2CCC(C)CC2)cc1 18%
O=C(CN1CCOCC1)Nc1cccc([N+](=O)[O-])c1 8.61%
COc1ccc(NS(=O)(=O)c2ccc(NC(=S)NC(=O)/C=C/c3ccc(C)cc3)cc2)nn1 -3.51%
O=C(COc1ccccc1)Nc1ccc(F)cc1 1.97%
COc1ccc(F)cc1S(=O)(=O)NCC(c1ccc2c(c1)OCO2)N1CCN(C)CC1 (centres undefined) 7.05%
COc1ccc(-c2cnc(SCCNC(=O)c3ccc4c(c3)OCO4)[nH]2)cc1 9.08%
CCn1c(SCC(=O)Nc2ccc3c(c2)OCCO3)nnc1C(C)C -3.33%
CCOc1ccc(NC(=O)CN(C)C(=O)c2c(C)noc2C)cc1OCC 8.14%
Cc1ccc(C)c(OCC(=O)N2CCN(C(=O)c3ccco3)CC2)c1 17%
COc1ccc(OC)c(CNC(=O)CCc2nc(-c3cccs3)no2)c1 -8.19%
Cc1ccc(C2=NN(C(=O)CSc3nc(N)cc(N)n3)C(c3ccco3)C2)cc1 (centres undefined) 22.7%
CN(CC(=O)Nc1cccc(F)c1)C(=O)C1CSC2(C)CCC(=O)N12 (centres undefined) 1.13%
O=C(CCN1C(=O)c2ccccc2C1=O)Nc1cccc(F)c1 -4.05%
COc1ccc(N2CCN(C(=O)/C(C#N)=C/c3ccccc3)CC2)cc1 -4.53%
O=C(CCCN1C(=O)/C(=C\c2ccco2)SC1=S)Nc1cccc2ccccc12 14.2%
COc1cccc(N2CC(NC(=O)c3ccc4ccccc4c3)CC2=O)c1 (centres undefined) -3.4%
CCOc1cc(C(=O)Nc2ccc(S(=O)(=O)Nc3cnc4ccccc4n3)cc2)cc(OCC)c1OCC 9.73%
CCN1C(=O)[C@@H]2[C@@H](c3ccc(-c4ccccc4)cc3)N3CCCC[C@@]3(C(=O)OC)[C@@H]2C1=O 16.1%
CCN(CC(=O)NCc1cccs1)C(=O)c1ccc(OC)c(S(=O)(=O)N2CCOCC2)c1 -5.75%
O=C(CSc1ccc(-c2ccc(-n3cccn3)cc2)nn1)Nc1ccc([N+](=O)[O-])cc1 8.59%
Cc1ccc2nc(N3CCN(C(=O)c4ccco4)CC3)sc2c1 12.9%
CCOC(=O)C(C(=O)OCC)C(C#N)c1ccccc1 (centres undefined) 14.7%
O=C(CNC(=O)c1cccnc1)N/N=C/c1cccnc1 -3.13%
COC(=O)c1c(C)[nH]c(C(=O)NCCc2ccc(S(N)(=O)=O)cc2)c1C 22.1%
CCOc1ccc(N/C=C/C(=O)c2ccccc2)cc1 23.5%
Cc1cc(Br)ccc1NC(=O)CN(C)C(=O)CN1C(=O)NC2(CCCC2)C1=O 6.32%
Cc1onc(-c2ccccc2Cl)c1C(=O)N(Cc1ccc(N(C)C)cc1)C(C)C 8.27%
CN(C(=O)COC(=O)c1ccc(Br)o1)c1c(N)n(Cc2ccccc2)c(=O)[nH]c1=O 5.07%
O=C(NCCCNc1ccc([N+](=O)[O-])cc1Cl)c1ccccc1F -9.78%
CC(=O)NC(Cc1c[nH]c2ccccc12)C(=O)NCCc1ccccc1 (centres undefined) -11.2%
COc1cccc(N2CC(NS(=O)(=O)c3ccc(Cl)cc3)CC2=O)c1 (centres undefined) 11.2%
CNC(=O)CSc1nnc(CCc2ccccc2)n1-c1ccccc1 -1.82%
Nc1cccc(-c2cc(-c3ccccc3)nc(-c3cccc(N)c3)n2)c1 -6.32%
CC(OC(=O)CCC(=O)c1ccccc1)C(=O)Nc1ccc(F)cc1 (centres undefined) -12.9%
CNC(=O)COC(=O)c1cc(-c2ccc(OC)cc2)nc2ccccc12 31.1%
CCc1ccccc1N(CC(=O)NCCSCc1ccco1)S(C)(=O)=O 6.86%
CCCn1c(C)cc(-c2csc(NC(=O)CCc3nc4ccccc4c(=O)[nH]3)n2)c1C -8.73%
Cc1nn(-c2ccccc2)c(Cl)c1C(=O)Nc1ccccc1 -8.73%
COc1ccc(S(=O)(=O)N2CCCCC2)cc1NC(=O)C1CC(=O)N(c2ccc3c(c2)OCCO3)C1 (centres undefined) 1.34%
Cc1ccc2nc(NC(=O)CSc3nc(=O)n(CCCN(C)C)c4c3CCC4)sc2c1 2.36%
CC(=O)Nc1ccc(N2C(=O)C3C4C=CC(CC4)C3C2=O)cc1 (centres undefined) 6.25%
Cc1nc2ccccc2c(=O)n1Cc1ccc([N+](=O)[O-])cc1 7.48%
COc1ccc(/C=C/C(=O)OCC(=O)Nc2cccc(Oc3ccccc3)c2)c(OC)c1 35.6%
